Reference: PubChem BioAssay AID1159580 (chemical genetic matrix, 2015)
“And” between values parts separate entries of the source, which are not always exact repeats. Equal entries are not always repeated. The whole screen tested about 5,500 compounds, of which about 2,000 (36%) were called active. Roughly 18% stayed inconclusive and do not appear here. No stated cut-off is given here; in the data, active means normalized growth mostly below about 0.91 (no sharp cut-off); inconclusive means no clear call, values can overlap the other calls; inactive means mostly above about 0.92. The list shows a part of the results.

Experiment: chemical genetic growth profiling, strain panel (AID 1159580);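 further: tested at 20 µM; growth read once vehicle control cultures reached saturation at 30 °C; 1 = growth at the plate median or of vehicle wells; lower values mean less growth of the strain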
Settings: S. cerevisiae deletion strains, growth OD

Measured: normalized growth

NCCCCN=C(N)N
inactive: locus YAL013W, strain DEP1, active compounds read low 1 | locus YAL021C, strain ccr4, active compounds read low 1.02 | locus YAL026C, strain drs2, active compounds read low 1.03 | locus YAL030W, strain snc1, active compounds read low 1.03 | locus YAL040C, strain CLN3, active compounds read low 1 | locus YBL061C, strain skt5, active compounds read low 1.01 | locus YBR009C, strain hhf1, active compounds read low 1.02 | locus YBR021W, strain FUR4, active compounds read low 0.983 | locus YBR023C, strain chs3, active compounds read low 1.03 | locus YBR171W, strain sec66, active compounds read low 1.03 | locus YBR229C, strain ROT2, active compounds read low 0.996 | locus YBR231C, strain swc5, active compounds read low 1.01 | locus YBR279W, strain paf1, active compounds read low 1.01 | locus YCL011C, strain gbp2, active compounds read low 1.03 | locus YCL016C, strain dcc1, active compounds read low 1.01 | locus YCL029C, strain bik1, active compounds read low 0.979 | locus YCL061C, strain MRC1 (second series), active compounds read low 1.01 | locus YCL069W, strain vba3, active compounds read low 1.02 | locus YCR088W, strain abp1, active compounds read low 1.04 | locus YDL005C, strain med2, active compounds read low 1.04 | locus YDL035C, strain GPR1, active compounds read low 1.02 | locus YDL040C, strain nat1, active compounds read low 1.02 | locus YDL074C, strain BRE1, active compounds read low 0.992 | locus YDL101C, strain DUN1, active compounds read low 0.998 | locus YDL134C, strain PPH21, active compounds read low 1.04 | locus YDL185W, strain tfp1, active compounds read low 0.976 | locus YDL192W, strain arf1, active compounds read low 0.986 | locus YDR001C, strain nth1, active compounds read low 1.01 | locus YDR069C, strain doa4, active compounds read low 1.02 | locus YDR101C, strain arx1, active compounds read low 0.968 | locus YDR137W, strain rgp1, active compounds read low 1.04 | locus YDR150W, strain NUM1, active compounds read low 1 | locus YDR159W, strain sac3, active compounds read low 1 | locus YDR162C, strain NBP2, active compounds read low 1.01 | locus YDR195W, strain ref2 1.04 | locus YDR297W, strain sur2, active compounds read low 1.02 | locus YDR318W, strain mcm21, active compounds read low 1 | locus YDR334W, strain swr1, active compounds read low 1.02 | locus YDR335W, strain msn5, active compounds read low 1.03 | locus YDR363W, strain ESC2, active compounds read low 0.994 | locus YDR388W, active compounds read low 0.976 | locus YDR392W, strain spt3, active compounds read low 0.992 | locus YDR502C, strain sam2, active compounds read low 0.987 | locus YEL003W, strain gim4, active compounds read low 1.02 | locus YEL037C, strain rad23, active compounds read low 1.02 | locus YEL061C, strain CIN8 (second series), active compounds read low 1.03 | locus YEL061C, strain CIN8, active compounds read low 1 | locus YER002W, strain NOP16, active compounds read low 1.03 | locus YER015W, strain faa2, active compounds read low 1.03 | locus YER016W, strain bim1, active compounds read low 1.01 | locus YER110C, active compounds read low 0.977 | locus YER111C, strain swi4, active compounds read low 1.03 | locus YER155C, strain BEM2 (second series), active compounds read low 1.02 | locus YER155C, strain BEM2, active compounds read low 0.981 | locus YER167W, strain BCK2, active compounds read low 0.999 | locus YFR010W, strain ubp6, active compounds read low 1.04 | locus YGL078C, strain dbp3, active compounds read low 0.981 | locus YGL086W, strain mad1, active compounds read low 0.963 | locus YGL167C, strain pmr1, active compounds read low 1.02 | locus YGL173C, strain kem1, active compounds read low 1.02 | locus YGL227W, strain vid30, active compounds read low 1.02 | locus YGL240W, strain doc1, active compounds read low 1.02 | locus YGL248W, strain PDE1, active compounds read low 1 | locus YGL253W, strain hxk2, active compounds read low 1.02 | locus YGR078C, strain PAC10, active compounds read low 1 | locus YGR135W, strain pre9, active compounds read low 1 | locus YGR229C, strain SMI1, active compounds read low 1.01 | locus YGR252W, strain gcn5, active compounds read low 1.09 | locus YHR013C, strain ard1, active compounds read low 1.12 | locus YHR027C, strain rpn1, active compounds read low 1.02 | locus YHR030C, strain SLT2, active compounds read low 0.993 and 1.01 | locus YHR079C, strain IRE1 (second series), active compounds read low 0.987 | locus YHR079C, strain IRE1, active compounds read low 1.01 | locus YHR094C, strain hxt1, active compounds read low 0.974 | locus YHR142W, strain chs7, active compounds read low 1.05 | locus YHR200W, strain rpn10, active compounds read low 0.987 | locus YIL066C, strain RNR3, active compounds read low 0.994 | locus YIL073C, strain SPO22, active compounds read low 1.03 | locus YIL125W, strain kgd1, active compounds read low 0.974 | locus YIR030C, strain dcg1, active compounds read low 0.988 | locus YJL092W, strain hpr5, active compounds read low 1.02 | locus YJL095W, strain BCK1 (second series), active compounds read low 1.03 | locus YJL095W, strain BCK1, active compounds read low 1.02 and 0.995 | locus YJL115W, strain asf1, active compounds read low 1.03 | locus YJL129C, strain trk1, active compounds read low 1.06 | locus YJL134W, strain LCB3, active compounds read low 0.998 | locus YJL154C, strain vps35, active compounds read low 1.02 | locus YJL164C, strain tpk1, active compounds read low 1.02 | locus YJL166W, strain qcr8, active compounds read low 1.02 | locus YJL168C, strain set2, active compounds read low 0.981 | locus YJL187C, strain SWE1 (second series), active compounds read low 0.997 | locus YJL187C, strain SWE1, active compounds read low 1.02 | locus YJR043C, strain POL32, active compounds read low 0.993 | locus YJR066W, strain TOR1, active compounds read low 0.973 | locus YKL009W, strain mrt4, active compounds read low 1 | locus YKL068W, active compounds read low 0.994 | locus YKL085W, strain MDH1 (second series), active compounds read low 0.993 | locus YKL085W, strain MDH1, active compounds read low 0.993 | locus YKL160W, strain elf1, active compounds read low 1.02 | locus YKL190W, strain CNB1, active compounds read low 1.01 | locus YKR001C, strain vps1, active compounds read low 0.963 | locus YKR026C, strain gcn3, active compounds read low 1.02 | locus YKR091W, strain srl3, active compounds read low 1.02 | locus YLL001W, strain dnm1, active compounds read low 1.01 | locus YLL026W, active compounds read low 1.02 | locus YLL041C, strain sdh2, active compounds read low 1.02 | locus YLR027C, strain aat2, active compounds read low 1.03 | locus YLR039C, strain RIC1, active compounds read low 1.01 | locus YLR058C, strain SHM2, active compounds read low 1.01 | locus YLR102C, strain apc9, active compounds read low 0.985 | locus YLR113W, strain HOG1, active compounds read low 1 | locus YLR221C, strain rsa3, active compounds read low 1.01 | locus YLR258W, strain gsy2, active compounds read low 1.02 | locus YLR262C, strain YPT6 (second series), active compounds read low 1.04 | locus YLR262C, strain YPT6, active compounds read low 1.06 | locus YLR268W, strain sec22, active compounds read low 0.957 | locus YLR320W, strain mms22, active compounds read low 1.02 | locus YLR330W, strain CHS5, active compounds read low 0.978 | locus YLR342W, strain FKS1 (second series), active compounds read low 1.01 | locus YLR342W, strain FKS1, active compounds read low 1.01 | locus YLR357W, strain rsc2, active compounds read low 1.05 | locus YLR370C, strain arc18, active compounds read low 1.03 | locus YLR371W, strain rom2, active compounds read low 0.972 | locus YLR384C, strain iki3, active compounds read low 1.03 | locus YLR418C, strain cdc73, active compounds read low 1.01 | locus YML016C, strain PPZ1, active compounds read low 0.991 | locus YML032C, strain rad52, active compounds read low 1.02 | locus YML120C, strain ndi1, active compounds read low 1.04 | locus YML124C, strain tub3, active compounds read low 0.987 | locus YMR058W, strain fet3, active compounds read low 1.02 | locus YMR078C, strain ctf18, active compounds read low 0.986 | locus YMR125W, strain sto1, active compounds read low 1.03 | locus YMR129W, active compounds read low 1.02 | locus YMR205C, strain PFK2, active compounds read low 1.02 | locus YMR223W, strain ubp8, active compounds read low 1 | locus YMR231W, strain pep5, active compounds read low 1.03 | locus YMR263W, strain SAP30, active compounds read low 1.01 | locus YMR307W, strain GAS1, active compounds read low 1.04 and 0.995 | locus YNL067W, strain RPL9B, active compounds read low 1.01 | locus YNL071W, strain lat1, active compounds read low 1.02 | locus YNL153C, strain GIM3, active compounds read low 1.01 | locus YNL175C, strain NOP13, active compounds read low 0.997 | locus YNL183C, strain NPR1, active compounds read low 0.959 | locus YNL197C, strain WHI3, active compounds read low 1.01 | locus YNL209W, strain ssb2, active compounds read low 1.02 | locus YNL224C, strain SQS1, active compounds read low 1.01 | locus YNL233W, strain BNI4, active compounds read low 0.988 | locus YNL248C, strain rpa49, active compounds read low 1.02 | locus YNL250W, strain rad50, active compounds read low 0.974 | locus YNL271C, strain bni1, active compounds read low 0.976 | locus YNL298W, strain CLA4, active compounds read low 0.969 | locus YNL307C, strain MCK1, active compounds read low 0.973 | locus YNL322C, strain KRE1 (second series), active compounds read low 1.03 | locus YNL322C, strain KRE1, active compounds read low 1 | locus YNR049C, strain mso1, active compounds read low 1.02 | locus YNR052C, strain pop2, active compounds read low 0.995 | locus YOL012C, strain htz1 0.814 | locus YOL147C, strain pex11, active compounds read low 0.993 | locus YOR001W, strain rrp6, active compounds read low 1.03 | locus YOR061W, strain CKA2, active compounds read low 1 | locus YOR069W, strain VPS5, active compounds read low 0.994 | locus YOR070C, strain gyp1, active compounds read low 1.02 | locus YOR080W, strain dia2, active compounds read low 1.03 | locus YOR083W, strain WHI5 (second series), active compounds read low 1.01 | locus YOR083W, strain WHI5, active compounds read low 1.01 | locus YOR106W, strain vam3, active compounds read low 1.04 | locus YOR136W, strain idh2, active compounds read low 0.972 | locus YOR144C, strain elg1, active compounds read low 0.984 | locus YOR184W, strain ser1, active compounds read low 0.985 | locus YOR265W, strain rbl2, active compounds read low 1.02 | locus YOR270C, strain vph1, active compounds read low 1.05 | locus YOR290C, strain snf2, active compounds read low 1.01 | locus YOR316C, strain cot1, active compounds read low 0.983 | locus YPL051W, strain arl3, active compounds read low 1.01 | locus YPL078C, strain atp4, active compounds read low 1.03 | locus YPL106C, strain sse1, active compounds read low 1.04 | locus YPL240C, strain hsp82, active compounds read low 1.02 | locus YPL256C, strain CLN2, active compounds read low 0.994 | locus YPR119W, strain clb2, active compounds read low 0.988 | locus YPR141C, strain kar3, active compounds read low 0.988 | locus YPR163C, strain tif3, active compounds read low 0.975 | locus YPR167C, strain met16, active compounds read low 0.986 | strain wtn01, active compounds read low 0.939
